Source: PubChem
Nrf2 ARE act: activators of Nrf2 (ARE) signaling | AREc32 ARE-luciferase reporter (MCF7-derived line), luminescence, 24 h | hit rate 0.31% among 410,000 | AID 624171 | Potency, µM (titrated, usually from 46.1 µM), most hits filed as activators; note: nearly all actives have a fitted effect of over 65% in size
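AREc32_Fluc, 1000 cells/well, OPTI-MEM + 5% FBS, o/n 37 deg C 5% CO2; 23 nL cpd by pin tool, 24 hr; Steady-Glo 30 min RT, luminescence.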
ELG1 repair inh: inhibitors of ELG1-dependent DNA repair in HEK293T cells; HEK293T ELG1-luciferase reporter, luminescence, 16 h; DNA damage induced by 5-fluorouridine; Potency, µM (series often up to 46.1 µM), usual class: inhibitors; hit rate 2.3% among 330,000; note: nearly all actives have a fitted effect of over 55% in size
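Cells (2,000 per well) received 5-fluorouridine plus test compound or DMSO and were incubated 16 hr at 37 °C, 5% CO2. Luciferase activity was read by luminescence 30 min after ONE-Glo addition; signal suppression marked inhibition of damage-induced ELG1 function.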
Nrf2 block: Nrf2 pathway inhibition; A549 ARE-Fluc reporter, luciferase luminescence, 18-24 h; Potency, µM (titrated, usually from 46 µM), hits mostly inhibitors; hit rate 2.1% among 360,000; AID 504444; note: nearly all actives have a fitted effect of over 60% in size
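Two sequential reads on A549 ARE_Fluc cells exposed to compound for 18-24 h: a CellTiter-Fluor fluorescence read for viability, then a luciferase luminescence read for Nrf2/ARE activity.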
A549 tox: A549 cytotoxicity, counter-screen for Nrf2 inhibitors | Potency, µM (titrated, usually from 46 µM), hits mostly inhibitors | A549 ARE-Fluc cells, CellTiter-Fluor viability, 18-24 h | hit rate 0.16% among 390,000
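Cytotoxicity counterscreen: CellTiter-Fluor fluorescence was measured in A549 ARE_Fluc cells after 18-24 h of compound exposure in a concentration series. The subsequent BugLite luminescent read reports ARE-luciferase activity.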
A number is an active result; 0 = inactive; ? = inconclusive; - = no result shown. In the library only some 3.7% were active in any assay of this set; here they are far more common. Calls come from the whole dose curve; as a rule, active = well fitted curve in the direction sought with a large enough effect; inconclusive = small, poorly fitted or top-dose-only effect, or another doubt; inactive = no such curve, though single readings can be large; an effect the other way counts as inactive or inconclusive.

SMILES	Nrf2 ARE act	ELG1 repair inh	Nrf2 block	A549 tox
C=CCN1C(=O)/C(=C\c2ccco2)C(C(=O)OC)=C1C	?	0	0	0
CCC(C)N(C(=O)CSc1ncnc2sccc12)C1CCS(=O)(=O)C1 (stereo not drawn)	0	0	0	0
Cc1cccc(NC(=O)c2sc(NC(=O)COc3ccccc3)c(C#N)c2C)c1C	0	0	0	0
Cc1nn(Cc2cccc(C(=O)Nc3ccn(Cc4c(F)c(F)cc(F)c4F)n3)c2)c(C)c1[N+](=O)[O-]	0	21µM	-	0
Cc1ccc(S(=O)(=O)N2CCN(Cc3cc(=O)n4ccccc4n3)CC2)cc1C	0	0	0	0
COc1cccc(C(C)(O)c2nc(-c3ccc(C)c(C)c3)cs2)c1 (stereo not drawn)	0	-	-	-
Cc1ccc(CNS(=O)(=O)c2ccc3c(c2)n(C)c(=O)n3C)cc1	0	8.2µM	20.6µM	0
CCN(CC)c1ccc(NC(=O)COCc2cc(-c3ccc4c(c3)OCO4)on2)c(C)c1	0	-	?	0
Cc1ccc(NC(=S)N2CCN(Cc3ccc4c(c3)OCO4)CC2)c(C)c1	0	-	?	0
O=C(COC(=O)CC(c1ccccc1)c1ccccc1)NCc1ccc(Cl)cc1	0	16.4µM	0	0
CN(C(=O)CSc1nnc(-c2ccc(F)cc2)n1C)C1CCS(=O)(=O)C1 (stereo not drawn)	0	0	0	0
Cn1ccnc1C(=O)c1cc(SCC(=O)NCc2ccccc2)nc2ccccc12	0	8.2µM	0	0
Cc1ccc(CS(=O)(=O)c2ccc(C(=O)N3CCN(c4ccccn4)CC3)cc2[N+](=O)[O-])cc1	?	15µM	?	0
CC(=O)Nc1ccc(S(=O)(=O)Nc2ccc(C)c([N+](=O)[O-])c2)cc1	0	?	26µM	0
Cc1ccccc1OCC(=O)Nc1ccc2nc(SCC(=O)N3CCCC3)sc2c1	0	-	18µM	0
COc1ccc(S(=O)(=O)N2CCN(S(=O)(=O)c3ccc(OC)cc3)CC2)cc1	-	-	0	0
O=C(Cn1ncc2c3ccccc3n(Cc3ccccc3)c2c1=O)N1CCN(c2ncccn2)CC1	0	?	16µM	0
O=C(CSc1ccc2c(c1)OCCO2)NC(=O)NC1CCCC1	0	0.731µM	?	0
Nc1ccc2cccc(O)c2c1	?	-	0	0
O=C(NC1CCN(Cc2ccccc2)CC1)c1cccc(S(=O)(=O)Nc2ccc(F)cc2)c1	0	0	16.4µM	?
CC1C(=O)N2CCCc3cc(S(=O)(=O)NCCc4ccccc4)cc1c32 (stereo not drawn)	0	0	16µM	0
N/C(=N\OC(=O)/C=C/c1ccccc1)c1ccccn1	0	?	0	0
COc1ccc(C(=O)Nc2cccc(-c3nc4ncccc4o3)c2C)cc1OC	0	?	18.4µM	?
COc1ccccc1CN(C)C(=O)c1cccc(S(=O)(=O)N2CCN(Cc3ccccc3)CC2)c1	0	0	0	0
CC(C)(C)OC(=O)N1CCC(c2c(C(=O)N3CCN(C(=O)c4ccco4)CC3)cnn2-c2ccc(F)cc2F)CC1	0	?	0	0
SMILES	Nrf2 ARE act	ELG1 repair inh	Nrf2 block	A549 tox
COc1ccc(-c2nn(-c3ccccc3)cc2/C=C2/SC(=S)N(CCC(=O)O)C2=O)cc1	0	0	23.1µM	?
CCOC(=O)c1ccc(NC(=O)c2cccc(S(=O)(=O)N3CCOCC3)c2)cc1	0	23.1µM	?	?
O=C(CSc1nc2cc(Cl)ccc2s1)Nc1cccc(S(=O)(=O)N2CCOCC2)c1	0	?	23µM	0
O=C(CSc1nc(N2CCOCC2)nc(N2CCOCC2)n1)Nc1ccc([N+](=O)[O-])cc1	0	16µM	?	0
CNS(=O)(=O)c1cn(CC(=O)N2CCN(c3ccc(C(C)=O)cc3)CC2)cc1S(=O)(=O)NC	0	-	0	0
CCc1noc(C)c1C(=O)Nc1nc(-c2cc(OC)ccc2OC)cs1	0	16µM	0	0
CCOCCCNc1nc2cc(OC)c(OC)cc2c2nc(-c3ccccc3)nn12	0	-	0	0
CCCCC(=O)Nc1nc(C)c(-c2csc(Nc3cc(Cl)ccc3OC)n2)s1	0	?	0	0
NNC(=O)c1cc2c(N3CCC(Cc4ccccc4)CC3)ncnc2s1	0	23µM	26µM	0
COCC(=O)N/N=C/c1c(C)[nH]n(-c2ccccc2)c1=O	0	?	15µM	?
N/C(=N\OC(=O)c1cccc(Cl)c1)c1ccncc1	11.2µM	?	0	0
CCOc1ccc(N(CC(=O)NC2CCCCC2)C(=O)CSc2nnc(COc3ccccc3)o2)cc1	0	18µM	?	?
O=C(/C=C\c1ccco1)Nc1nc(-c2ccccc2)cs1	0	?	0	0
O=C(/C=C/c1ccc(Cl)cc1)NC(=S)Nc1ccc(N2CCOCC2)c(Cl)c1	0	?	16µM	0
